The test system of one assay is Plasmodium falciparum. The assay is described as follows: GSK_TCMDC: Inhibition of Plasmodium falciparum Dd2 in whole red blood cells, using parasite LDH activity as an index of growth. Test compounds present at 2uM. It counts as functional.
`Cc1cc(-c2ccc(NC(=O)N3CCc4cc(Br)c(N5CCN(C)CC5)cc43)cc2)cc(C)n1` had an Inhibition of 4%.
As to `CCOc1cccc(C(=O)Nc2cccc(CN3CCCN(Cc4ccc(O)cc4)CC3)c2)c1.O=C(O)C(F)(F)F`, the Inhibition is listed as 31%.
The same measure, in the same setting: under `O=C(Nc1cc(C(F)(F)F)cc(C(F)(F)F)c1)c1cc(Cl)ccc1O` [IMD-0354] stands 98%; under `c1ccc(-c2cccc(-c3ccccn3)n2)nc1` [TERPYRIDINE], 99%.
Same read-out and setting: in the case of `CCOc1cc2ncnc(Nc3cc(Cl)c(Cl)c(Cl)c3)c2cc1OCC.Cl` it was 98%; in that of `CCCCCc1ccc(NC(=O)Nc2ccc(Cn3ncc(N4CCCNCC4)c(Cl)c3=O)cc2)cc1.O=C(O)C(F)(F)F`, 23%; in that of `NCC1CCCN1Cc1ccc(-c2cccc(-c3nc4cc(C(F)(F)F)ccc4[nH]3)c2)cc1.O=C(O)C(F)(F)F` (stereo unspecified), 97%.
Same read-out and setting: in the case of `COc1ccc2nccc([C@@H](O)CN3CCC(NCc4ccc5nnsc5c4)CC3)c2c1.O=C(O)C(=O)O` it was 0%.
Consider `CCC1=C(CC2NCCc3cc(OC)c(OC)cc32)CC2c3cc(OC)c(OC)cc3CCN2C1` (stereo unspecified) [DIHYDROEMETINE], for which the Inhibition was 100%.
The same measure, in the same setting: in the case of `CN1CCC(Oc2cc(NC(=O)Nc3ccc(-c4ccncc4)c(Cl)c3)ccc2Cl)CC1` it was 100%; in that of `COc1ccc2nccc(N3CCC(CCNCc4ccc5c(n4)NC(=O)CO5)CC3)c2c1.Cl`, 50%; in that of `Nc1nc(N)c2c(Cl)c(N3CCOCC3)ccc2n1`, 3%.
Consider `Cl.N=C(N)c1ccc2[nH]c(-c3cc4cc(C(=N)N)ccc4o3)cc2c1`, for which the Inhibition is listed as 87%.
`O=C(O)C(F)(F)F.c1ccc(-n2ncc(CNCc3ccc(-c4cccc(-c5nc6ccccc6[nH]5)c4)cc3)n2)cc1`: the Inhibition was determined as 9%.
Same read-out and setting: under `COc1ccc(-c2nonc2NC(=O)c2ccc(C(C)(C)C)cc2)cc1OC` stands 73%; under `Cl.NC(=O)c1cnc2cc(-c3ccoc3)ccc2c1Nc1ccc(NC(=O)Nc2ccccc2Cl)cc1`, 76%; under `COc1ccc2ncc(F)c(CCN3CCC(NCc4cc(OC)c5c(c4)OCCO5)CC3)c2n1.Cl`, 53%.
Take `Cc1ccc(CN2CCN(CC(O)COc3ccc4c(c3)CCC4)CC2)cc1` (stereo unspecified): the Inhibition is on record as 0%.
With `CCc1c(C)nc(-n2nc(C)cc2NC(=O)C(CC)c2ccccc2)[nH]c1=O` (stereo unspecified), the Inhibition is on record as 93%.
`Cc1cc(N[C@@H](Cc2ccccc2)C(=O)Nc2ccccc2)nc(NCCc2ccccc2)n1.O=C(O)C(F)(F)F` yielded an Inhibition of 87%.
The same measure, in the same setting: in the case of `CCCc1cc(Cc2cnc(N)nc2N)cc(CC)c1OC.Cl` it was 1%; in that of `CCNc1cc(C(=O)N[C@@H](Cc2cc(F)cc(F)c2)[C@H](O)CNCc2cccc(C(F)(F)F)c2)cc(N2CCCCS2(=O)=O)c1.Cl`, 80%; in that of `CCC(C)(C)NC(=O)C(c1cccc(OC)c1)N(C(=O)CNC(=O)c1cccs1)c1ccc2c(c1)OCCO2` (stereo unspecified), 76%.
For `CS(=O)(=O)NCCCNCc1ccc(-c2ccc(-c3nc4cc(C(F)(F)F)ccc4[nH]3)cc2)cc1.O=C(O)C(F)(F)F`, the Inhibition is recorded as 83%.
Consider `CC[C@H](C)CNC(=O)c1cncc(-c2ccc(CNCC3CNCCCO3)cc2)c1.O=C(O)C(F)(F)F` (stereo partly specified), for which the Inhibition is reported as 0%.
`O=S(=O)(Nc1ccc(CCN2CCCCC2CCN2CCCC2)cc1)c1ccc(-c2ccccc2)cc1` (stereo unspecified) came in with an Inhibition of 18%.

Another assay has as its system HepG2. Nature of the assay: GSK_TCMDC: Percent inhibition of human HepG2 cell line. Test compounds present at 10uM. It is filed as functional.
In turn, `CN1CCN(c2ncnc3ccc(NC(=O)Nc4ccc(Cl)c(Cl)c4)cc23)CC1` gave an Inhibition of 7%.
On to `O=C(NCc1ccc(Cl)c(Cl)c1)c1ccc(-c2nc3ccc(Cl)cc3[nH]2)cc1`, for which the Inhibition was found to be 20%.
Compound `C[C@H](Cc1ccc(CCc2ccc(C[C@@H](C)NC[C@H](O)c3cccc(Cl)c3)cc2)cc1)NC[C@H](O)c1cccc(Cl)c1.Cl` had an Inhibition of 100%.
The same measure, in the same setting: under `Cl.O=C(Nc1ccc2c(c1)CCN(C1CCC1)CC2)c1ccc(-c2cn3ccccc3n2)cc1` stands 13%; under `CCCC(C)NC[C@@H](O)[C@H](Cc1ccccc1)NC(=O)c1cc(NCC)cc(N2CCCCS2(=O)=O)c1.Cl` (stereo partly specified), 0%; under `CC1CCC(C(C)C)C(OC(=O)CSc2nnc3c(n2)[nH]c2ccccc23)C1` (stereo unspecified), 0%.
Compound `CCN(CC)CCCCCNc1c2ccc(Cl)cc2nc2ccc(OC)cc12.Cl` showed an Inhibition of 96%.
Same read-out and setting: in the case of `Cl.Nc1nc(N)c2c(ccc3nn(S(=O)(=O)N4CCCC4)cc32)n1` it was 69%.
`Cc1ccc(Nc2nc(N)c3ccccc3n2)cc1.Cl`: the Inhibition was determined as 9%.
Regarding `CC(C)(C)CCN1CCC(CNC(=O)c2cc(-c3cccc(C(F)(F)F)c3)cs2)C1.O=C(O)C(F)(F)F` (stereo unspecified), the Inhibition is given as 47%.
The compound `CC(C)[C@@H](C(=O)NCc1cccc(C(F)(F)F)c1)N1C(=O)CCC1C(=O)Nc1ccc([N+](=O)[O-])cc1` (stereo partly specified) yielded an Inhibition of 0%.
`Cc1cc(-c2ccc(NC(=O)N3CCc4cc(Br)c(N5CCN(C)CC5)cc43)cc2)cc(C)n1`: the Inhibition was 29%.
The same measure, in the same setting: under `CCOc1cccc(C(=O)Nc2cccc(CN3CCCN(Cc4ccc(O)cc4)CC3)c2)c1.O=C(O)C(F)(F)F` stands 23%; under `O=C(Nc1cc(C(F)(F)F)cc(C(F)(F)F)c1)c1cc(Cl)ccc1O` [IMD-0354], 84%.
`c1ccc(-c2cccc(-c3ccccn3)n2)nc1` [TERPYRIDINE] displayed an Inhibition of 45%.
As for `CCOc1cc2ncnc(Nc3cc(Cl)c(Cl)c(Cl)c3)c2cc1OCC.Cl`, the Inhibition is reported as 11%.
Consider `CCCCCc1ccc(NC(=O)Nc2ccc(Cn3ncc(N4CCCNCC4)c(Cl)c3=O)cc2)cc1.O=C(O)C(F)(F)F`, for which the Inhibition is reported as 15%.
For the compound `NCC1CCCN1Cc1ccc(-c2cccc(-c3nc4cc(C(F)(F)F)ccc4[nH]3)c2)cc1.O=C(O)C(F)(F)F` (stereo unspecified), the Inhibition came out at 24%.
For the compound `COc1ccc2nccc([C@@H](O)CN3CCC(NCc4ccc5nnsc5c4)CC3)c2c1.O=C(O)C(=O)O`, the Inhibition worked out at 16%.
`CN1CCC(Oc2cc(NC(=O)Nc3ccc(-c4ccncc4)c(Cl)c3)ccc2Cl)CC1` returned an Inhibition of 23%.
`COc1ccc2nccc(N3CCC(CCNCc4ccc5c(n4)NC(=O)CO5)CC3)c2c1.Cl` gave an Inhibition of 22%.
The same measure, in the same setting: under `Nc1nc(N)c2c(Cl)c(N3CCOCC3)ccc2n1` stands 65%; under `O=C(O)C(F)(F)F.c1ccc(-n2ncc(CNCc3ccc(-c4cccc(-c5nc6ccccc6[nH]5)c4)cc3)n2)cc1`, 21%; under `COc1ccc(-c2nonc2NC(=O)c2ccc(C(C)(C)C)cc2)cc1OC`, 0%.
As for `Cl.NC(=O)c1cnc2cc(-c3ccoc3)ccc2c1Nc1ccc(NC(=O)Nc2ccccc2Cl)cc1`, the Inhibition is 39%.
The compound `COc1ccc2ncc(F)c(CCN3CCC(NCc4cc(OC)c5c(c4)OCCO5)CC3)c2n1.Cl` returned an Inhibition of 0%.
In the case of `Cc1ccc(CN2CCN(CC(O)COc3ccc4c(c3)CCC4)CC2)cc1` (stereo unspecified), the Inhibition is given as 0%.
The compound `CCc1c(C)nc(-n2nc(C)cc2NC(=O)C(CC)c2ccccc2)[nH]c1=O` (stereo unspecified) yielded an Inhibition of 41%.
`Cc1cc(N[C@@H](Cc2ccccc2)C(=O)Nc2ccccc2)nc(NCCc2ccccc2)n1.O=C(O)C(F)(F)F` gave an Inhibition of 8%.
Take `CCCc1cc(Cc2cnc(N)nc2N)cc(CC)c1OC.Cl`: the Inhibition stood at 4%.
Same read-out and setting: under `CCNc1cc(C(=O)N[C@@H](Cc2cc(F)cc(F)c2)[C@H](O)CNCc2cccc(C(F)(F)F)c2)cc(N2CCCCS2(=O)=O)c1.Cl` stands 1%; under `CCC(C)(C)NC(=O)C(c1cccc(OC)c1)N(C(=O)CNC(=O)c1cccs1)c1ccc2c(c1)OCCO2` (stereo unspecified), 0%; under `CS(=O)(=O)NCCCNCc1ccc(-c2ccc(-c3nc4cc(C(F)(F)F)ccc4[nH]3)cc2)cc1.O=C(O)C(F)(F)F`, 25%.
`CC[C@H](C)CNC(=O)c1cncc(-c2ccc(CNCC3CNCCCO3)cc2)c1.O=C(O)C(F)(F)F` (stereo partly specified) yielded an Inhibition of 0%.
Turning to `O=S(=O)(Nc1ccc(CCN2CCCCC2CCN2CCCC2)cc1)c1ccc(-c2ccccc2)cc1` (stereo unspecified), the Inhibition is 18%.

Usually Inhibition stands for the relative decrease from the control value, in per cent. Read a low Inhibition as a response near the control.

Values taken from ChEMBL document CHEMBL1157539, “Thousands of chemical starting points for antimalarial lead identification” (Nature, 2010).
